The campaign covered roughly 5,500 compounds. About 2,000 (36%) were called active. Not shown: some 18% with an inconclusive outcome. Cut-off read from the data, not from the text of the source: active = normalized growth mostly below about 0.91 (no sharp cut-off); inconclusive = no clear call, values can overlap the other calls; inactive = mostly above about 0.92. This is one part of the list.
Test: chemical genetic growth profiling, strain panel (AID 1159580);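 note: tested at 20 µM; growth read once vehicle control cultures reached saturation at 30 °C; 1 = growth at the plate median or of vehicle wells; lower values mean less growth of the strain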
Conditions: S. cerevisiae deletion strains, growth OD
[1] = locus YDL101C, strain DUN1, stronger effect = lower value
[2] = locus YHR030C, strain SLT2, stronger effect = lower value

Measured: normalized growth

Cc1csc2c(N3CCN(C(=S)Nc4ccc(C(F)(F)F)cc4)CC3)ncnc12
active: locus YLR113W, strain HOG1, stronger effect = lower value 0.826
inactive: locus YAR019C, strain CDC15, stronger effect = lower value 0.985 | locus YBL105C, strain PKC1, stronger effect = lower value 0.989 | locus YBR135W, strain CKS1, stronger effect = lower value 0.981 | locus YBR136W, strain MEC1, stronger effect = lower value 0.982 | locus YBR160W, strain CDC28, stronger effect = lower value 0.979 | locus YDL017W, strain CDC7, stronger effect = lower value 0.992 | locus YDL028C, strain MPS1, stronger effect = lower value 0.981 | [1] 0.988 | locus YDL108W, strain KIN28, stronger effect = lower value 0.99 | locus YDL132W, strain cdc53, stronger effect = lower value 0.998 | locus YDL214C, strain PRR2, stronger effect = lower value 0.956 | locus YDR052C, strain DBF4, stronger effect = lower value 0.999 | locus YDR054C, strain cdc34, stronger effect = lower value 0.997 | locus YDR226W, strain ADK1, stronger effect = lower value 0.997 | locus YDR477W, strain SNF1, stronger effect = lower value 0.983 | locus YER123W, strain YCK3, stronger effect = lower value 0.937 | locus YER133W, strain GLC7, stronger effect = lower value 0.974 | locus YFL009W, strain cdc4, stronger effect = lower value 0.992 | locus YFL029C, strain CAK1, stronger effect = lower value 0.991 | locus YFR003C, strain YPI1, stronger effect = lower value 0.992 | locus YFR019W, strain FAB1, stronger effect = lower value 0.965 | locus YFR028C, strain CDC14, stronger effect = lower value 0.978 | locus YGR040W, strain KSS1, stronger effect = lower value 0.959 | locus YGR052W, strain FMP48, stronger effect = lower value 1.02 | locus YGR092W, strain DBF2, stronger effect = lower value 0.972 | [2] 0.979 | locus YHR079C, strain IRE1, stronger effect = lower value 0.991 | locus YHR082C, strain KSP1, stronger effect = lower value 1.04 | locus YHR205W, strain SCH9, stronger effect = lower value 0.919 | locus YIL147C, strain SLN1, stronger effect = lower value 0.992 | locus YJL095W, strain BCK1, stronger effect = lower value 0.982 | locus YJL128C, strain PBS2, stronger effect = lower value 0.96 | locus YJL157C, strain FAR1, stronger effect = lower value 0.944 | locus YJR016C, strain ILV3, stronger effect = lower value 0.993 | locus YJR066W, strain TOR1 (second series), stronger effect = lower value 0.928 | locus YJR066W, strain TOR1, stronger effect = lower value 1.06 | locus YKL048C, strain ELM1, stronger effect = lower value 0.965 | locus YKL067W, strain YNK1, stronger effect = lower value 0.963 | locus YKL101W, strain HSL1, stronger effect = lower value 0.944 | locus YKL193C, strain SDS22, stronger effect = lower value 0.986 | locus YKL203C, strain TOR2, stronger effect = lower value 1.03 | locus YLR133W, strain CKI1, stronger effect = lower value 0.959 | locus YLR403W, strain SFP1, stronger effect = lower value 0.956 | locus YML070W, strain DAK1, stronger effect = lower value 0.924 | locus YMR001C, strain CDC5, stronger effect = lower value 1 | locus YMR205C, strain PFK2 (second series), stronger effect = lower value 0.949 | locus YMR277W, strain FCP1, stronger effect = lower value 0.987 | locus YNL006W, strain LST8, stronger effect = lower value 0.988 | locus YNL020C, strain ARK1, stronger effect = lower value 0.956 | locus YNL161W, strain CBK1, stronger effect = lower value 0.98 | locus YNL183C, strain NPR1, stronger effect = lower value 0.996 | locus YNL207W, strain RIO2, stronger effect = lower value 0.978 | locus YNL222W, strain SSU72, stronger effect = lower value 0.991 | locus YNL307C, strain MCK1 (second series), stronger effect = lower value 0.937 | locus YOL078W, strain AVO1, stronger effect = lower value 0.992 | locus YOL136C, strain PFK27, stronger effect = lower value 0.922 | locus YOR061W, strain CKA2, stronger effect = lower value 0.964 | locus YOR119C, strain RIO1, stronger effect = lower value 1.03 | locus YOR231W, strain MKK1, stronger effect = lower value 0.928 | locus YOR329C, strain SCD5, stronger effect = lower value 0.986 | locus YPL031C, strain PHO85, stronger effect = lower value 0.986 | locus YPL153C, strain RAD53, stronger effect = lower value 0.979 | locus YPL204W, strain HRR25, stronger effect = lower value 0.941 | locus YPL209C, strain IPL1, stronger effect = lower value 0.984 | locus YPL256C, strain CLN2, stronger effect = lower value 0.942 | locus YPR025C, strain CCL1, stronger effect = lower value 0.982 | locus YPR106W, strain ISR1, stronger effect = lower value 0.975 | locus YPR111W, strain DBF20, stronger effect = lower value 0.977 | strain NNK1, stronger effect = lower value 0.967 | strain TSCII, stronger effect = lower value 0.992

COc1ccccc1C1CCN(c2ncnc3scc(-c4ccccc4)c23)CC1
inactive: locus YAL013W, strain DEP1, stronger effect = lower value 1 | locus YBR229C, strain ROT2, stronger effect = lower value 1.01 | locus YCL061C, strain MRC1, stronger effect = lower value 1 | [1] 1.04 | locus YDL134C, strain PPH21, stronger effect = lower value 0.994 | locus YDR150W, strain NUM1, stronger effect = lower value 1.05 | locus YEL061C, strain CIN8, stronger effect = lower value 1 | locus YGR078C, strain PAC10, stronger effect = lower value 1.01 | locus YGR229C, strain SMI1, stronger effect = lower value 1.01 | [2] 1.03 | locus YHR087W, strain rtc3, stronger effect = lower value 0.976 | locus YJR043C, strain POL32, stronger effect = lower value 1.01 | locus YJR075W, strain HOC1, stronger effect = lower value 1.01 | locus YKL190W, strain CNB1, stronger effect = lower value 1 | locus YLR039C, strain RIC1, stronger effect = lower value 1.02 | locus YLR058C, strain SHM2 (second series), stronger effect = lower value 0.984 | locus YLR085C, strain ARP6, stronger effect = lower value 1.03 | locus YLR262C, strain YPT6, stronger effect = lower value 1.01 | locus YML094W, strain GIM5, stronger effect = lower value 0.992 | locus YMR219W, strain ESC1, stronger effect = lower value 0.996 | locus YMR263W, strain SAP30, stronger effect = lower value 1.02 | locus YNL128W, strain TEP1, stronger effect = lower value 1.02 | locus YNL153C, strain GIM3, stronger effect = lower value 1.01 | locus YNL298W, strain CLA4 (second series), stronger effect = lower value 0.994 | locus YNL322C, strain KRE1, stronger effect = lower value 0.992 | locus YNR030W, strain Alg12, stronger effect = lower value 1 | locus YPL055C, strain LGE1, stronger effect = lower value 0.987 | locus YPL241C, strain CIN2, stronger effect = lower value 1.04 | locus YPR135W, strain CTF4, stronger effect = lower value 1.02

— PubChem BioAssay AID1159580 (chemical genetic matrix, 2015)
